In article doi:10.1101/2024.03.05.583629:

molecular target: pT7_6His-AlfaTag-HOXD13 (human, UniProt P35453 263-343); assay: PADIT-seq; conditions: dsDNA, one strand shown
Sequence (P35453 263-343): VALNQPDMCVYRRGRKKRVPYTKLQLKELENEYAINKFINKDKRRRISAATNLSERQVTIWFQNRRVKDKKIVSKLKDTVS

Which binding signal does the source give for “CTCGAGGATATCAAGATCTGGCCTCGGCAAGGTAAAAGGAACCTCTAGCTAGCCGACTCACTATAGGGATAATCGCCCTGAGCAAAGACC” here?
Its binding signal is -0.357 ± 0.0936 log2FC.

“CTCGAGGATATCAAGATCTGGCCTCGGCAGTCCACGCGGAACCTCTAGCTAGCCGACTCACTATAGGGATAATCGCCCTGAGCAAAGACC” was tested. Which binding signal did it give?
The binding signal was -0.993 ± 0.114 log2FC.

“CTCGAGGATATCAAGATCTGGCCTCGGCTTTTTACTGGGAACCTCTAGCTAGCCGACTCACTATAGGGATAATCGCCCTGAGCAAAGACC” was tested. Which binding signal did it give?
Its binding signal is 2.73 ± 0.0875 log2FC.

Which binding signal does the source give for “CTCGAGGATATCAAGATCTGGCCTCGGCGTTTTAAATGGAACCTCTAGCTAGCCGACTCACTATAGGGATAATCGCCCTGAGCAAAGACC” here?
Its binding signal is 1.63 ± 0.0846 log2FC.

For “CTCGAGGATATCAAGATCTGGCCTCGGCCTTTTAGTTGGAACCTCTAGCTAGCCGACTCACTATAGGGATAATCGCCCTGAGCAAAGACC”, which binding signal is on record?
The binding signal was 0.113 ± 0.0927 log2FC.

Which binding signal does the source give for “CTCGAGGATATCAAGATCTGGCCTCGGCGATATAAAAGGAACCTCTAGCTAGCCGACTCACTATAGGGATAATCGCCCTGAGCAAAGACC” here?
Its binding signal is 1.99 ± 0.0693 log2FC.

Which binding signal does the source give for “CTCGAGGATATCAAGATCTGGCCTCGGCCTATTAAAAGGAACCTCTAGCTAGCCGACTCACTATAGGGATAATCGCCCTGAGCAAAGACC” here?
Its binding signal is 3.05 ± 0.0763 log2FC.

How did the binding signal turn out when “CTCGAGGATATCAAGATCTGGCCTCGGCATCATAAAAGGAACCTCTAGCTAGCCGACTCACTATAGGGATAATCGCCCTGAGCAAAGACC” was run?
Its binding signal is 2.56 ± 0.0828 log2FC.

“CTCGAGGATATCAAGATCTGGCCTCGGCGGTATAAAAGGAACCTCTAGCTAGCCGACTCACTATAGGGATAATCGCCCTGAGCAAAGACC” was tested. Which binding signal did it give?
Its binding signal is 1.44 ± 0.072 log2FC.

How did the binding signal turn out when “CTCGAGGATATCAAGATCTGGCCTCGGCCTCTTAAAAGGAACCTCTAGCTAGCCGACTCACTATAGGGATAATCGCCCTGAGCAAAGACC” was run?
The binding signal was 2.2 ± 0.0925 log2FC.

“CTCGAGGATATCAAGATCTGGCCTCGGCCTTTTACCGGGAACCTCTAGCTAGCCGACTCACTATAGGGATAATCGCCCTGAGCAAAGACC” was tested. Which binding signal did it give?
Its binding signal is 0.698 ± 0.0877 log2FC.

With “CTCGAGGATATCAAGATCTGGCCTCGGCTGTCCACGCGGAACCTCTAGCTAGCCGACTCACTATAGGGATAATCGCCCTGAGCAAAGACC” as the sequence, how does the binding signal read?
The binding signal was -0.737 ± 0.124 log2FC.

With “CTCGAGGATATCAAGATCTGGCCTCGGCCCAGTAAAAGGAACCTCTAGCTAGCCGACTCACTATAGGGATAATCGCCCTGAGCAAAGACC” as the sequence, how does the binding signal read?
Its binding signal is 2.32 ± 0.0885 log2FC.

How did the binding signal turn out when “CTCGAGGATATCAAGATCTGGCCTCGGCGTTTTATTAGGAACCTCTAGCTAGCCGACTCACTATAGGGATAATCGCCCTGAGCAAAGACC” was run?
Its binding signal is 3.19 ± 0.0762 log2FC.

For “CTCGAGGATATCAAGATCTGGCCTCGGCGTTTTAGAAGGAACCTCTAGCTAGCCGACTCACTATAGGGATAATCGCCCTGAGCAAAGACC”, which binding signal is on record?
The binding signal was 0.37 ± 0.103 log2FC.

With “CTCGAGGATATCAAGATCTGGCCTCGGCAAGCTAAAAGGAACCTCTAGCTAGCCGACTCACTATAGGGATAATCGCCCTGAGCAAAGACC” as the sequence, how does the binding signal read?
The binding signal was -0.784 ± 0.107 log2FC.

For “CTCGAGGATATCAAGATCTGGCCTCGGCTAGCCACGCGGAACCTCTAGCTAGCCGACTCACTATAGGGATAATCGCCCTGAGCAAAGACC”, which binding signal is on record?
Its binding signal is -1.07 ± 0.127 log2FC.

For “CTCGAGGATATCAAGATCTGGCCTCGGCGATCCACGCGGAACCTCTAGCTAGCCGACTCACTATAGGGATAATCGCCCTGAGCAAAGACC”, which binding signal is on record?
Its binding signal is -1.01 ± 0.105 log2FC.

How did the binding signal turn out when “CTCGAGGATATCAAGATCTGGCCTCGGCTTTTTATCTGGAACCTCTAGCTAGCCGACTCACTATAGGGATAATCGCCCTGAGCAAAGACC” was run?
The binding signal was 0.754 ± 0.104 log2FC.

“CTCGAGGATATCAAGATCTGGCCTCGGCTGCTTAAAAGGAACCTCTAGCTAGCCGACTCACTATAGGGATAATCGCCCTGAGCAAAGACC” was tested. Which binding signal did it give?
Its binding signal is 0.659 ± 0.091 log2FC.

For “CTCGAGGATATCAAGATCTGGCCTCGGCATTTTAGACGGAACCTCTAGCTAGCCGACTCACTATAGGGATAATCGCCCTGAGCAAAGACC”, which binding signal is on record?
Its binding signal is -0.141 ± 0.116 log2FC.

For “CTCGAGGATATCAAGATCTGGCCTCGGCGCGTTTGCGGGAACCTCTAGCTAGCCGACTCACTATAGGGATAATCGCCCTGAGCAAAGACC”, which binding signal is on record?
The binding signal was -0.387 ± 0.156 log2FC.

How did the binding signal turn out when “CTCGAGGATATCAAGATCTGGCCTCGGCCGCCCAAGCGGAACCTCTAGCTAGCCGACTCACTATAGGGATAATCGCCCTGAGCAAAGACC” was run?
Its binding signal is -0.698 ± 0.123 log2FC.

For “CTCGAGGATATCAAGATCTGGCCTCGGCACGGTAAAAGGAACCTCTAGCTAGCCGACTCACTATAGGGATAATCGCCCTGAGCAAAGACC”, which binding signal is on record?
The binding signal was 0.528 ± 0.077 log2FC.

For “CTCGAGGATATCAAGATCTGGCCTCGGCCTTTTAATTGGAACCTCTAGCTAGCCGACTCACTATAGGGATAATCGCCCTGAGCAAAGACC”, which binding signal is on record?
The binding signal was 2.53 ± 0.0779 log2FC.

For “CTCGAGGATATCAAGATCTGGCCTCGGCTTTTTATTCGGAACCTCTAGCTAGCCGACTCACTATAGGGATAATCGCCCTGAGCAAAGACC”, which binding signal is on record?
Its binding signal is 1.86 ± 0.0775 log2FC.
